Bioassay records (PubChem BioAssay)
Shown are actives, neighbours in structure and some others; about 21% of the full set was active somewhere.
Shiga inhibitor = inhibitors of Shiga toxin in Vero cells; 290,000 tested, 9.2% active; inhibition, % at 38.7 µM; Vero cells, Shiga toxin protein synthesis inhibition reporter; AID 2315; in the data active = inhibition mostly above about 28%, no sharp cut-off; inactive = mostly below about 43%; note: 0% is about no effect
NS1 function inh = inhibitors of influenza NS1 protein function; 270,000 tested, 0.4% active; AID 2326; Potency, µM (titrated, usually from 46.1 µM), without a hit: top-dose activity, positive = more growth; calls by dose curve; note: potency is the fitted concentration of half-maximal effect; actives are rising curves; nearly all actives have a fitted effect of over 50% in size
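Recovery from NS1-induced slow growth read by OD600 in budding yeast switched to galactose assay medium (pH 6.0, -URA) at 1:100 dilution. Compound 23 nl per well; the matching strain lacking NS1 serves as control.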
Pf growth 48h = inhibits P. falciparum growth in the first generation, 48 h | P. falciparum luciferase growth in erythrocytes, 48 h | Potency, µM (series often up to 28.7 µM), for inactives: top-dose activity change, negative = inhibition, most hits filed as inhibitors | 310,000 tested, 5.9% active | AID 504832; note: potency is the fitted concentration of half-maximal effect; % is set by controls: 0 for no effect and ±100 for the full control effect
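Erythrocytes infected with P. falciparum carrying an integrated firefly luciferase reporter (2% hematocrit, 0.1% parasitemia final) were exposed to compounds in RPMI 1640 with 0.5% Albumax at 37 C, 5% CO2. Growth inhibition was scored as reduced luminescence.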
Cycloheximide cs = counter-screen hit for Shiga toxin inhibitors, cycloheximide; cell reporter, cycloheximide protein synthesis inhibition counterscreen; max response, %; 300,000 tested, 12% active; AID 2314; in the data active = max response mostly above about 13%, no sharp cut-off; inactive = mostly below about 14%; note: read at 38.3 µM for the half of the compounds with a filed dose; 0% is about no effect
Pf growth 96h = P. falciparum growth inhibition at 96 hours; P. falciparum luciferase reporter growth, 96 h; 320,000 tested, 6.9% active; Potency, µM (series often up to 28.7 µM), inactives show top-dose activity change, negative = inhibition, usual class: inhibitors; note: potency is the fitted concentration of half-maximal effect; % is set by controls: 0 for no effect and ±100 for the full control effect
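96 h incubation, 37 C, 5% CO2, of luciferase-reporter P. falciparum-infected RBCs (2% hematocrit, 0.05% parasitemia final) with test compounds; endpoint luminescence.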
Sm TGR inh = S. mansoni TGR enzyme inhibition; Q962Y6; Potency, µM (highest dose often 114 µM), without a hit: at the top dose activity change, negative = inhibition, usual class: inhibitors; AID 485364; purified TGR, DTNB reduction, TNB absorbance 405 nm; 360,000 tested, 3% active; note: potency is the fitted concentration of half-maximal effect; % is set by controls: 0 for no effect and ±100 for the full control effect; nearly all actives have a fitted effect of over 60% in size
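Kinetic colorimetric format: TGR-catalysed, NADPH-driven DTNB reduction monitored via TNB absorbance. Enzyme dispensed at 20 nM; compound exposure 15 min at room temperature before reaction start.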
* marks the source's active call; other numbers are inactive results; ? = inconclusive; . = not tested or not shown; [ ] = dose if it differs, or a comment. Unless noted, calls come from the whole dose curve; as a rule, active = well fitted curve in the direction sought with a large enough effect; inconclusive = small, poorly fitted or top-dose-only effect, or another doubt; inactive = no such curve, though single readings can be large; an effect the other way counts as inactive or inconclusive.

SMILES	Shiga inhibitor	NS1 function inh	Pf growth 48h	Cycloheximide cs	Pf growth 96h	Sm TGR inh
CCCCCCN(C(=O)CCCCCN1C(=O)NC(c2ccc(-c3ccccc3)cc2)C(C(=O)OCc2ccccc2)=C1C)C(C(=O)NCCCC)C1CCCCC1 (stereo unspecified)	16	-5%	0.83µM*	-7	2.6µM*	2%
O=C(CN1C(=O)NC2(CCCc3ccccc32)C1=O)Nc1cccc(S(=O)(=O)N2CCCCC2)c1 (stereo unspecified)	-12	?	-22%	-2	29%	0%
O=C(O)c1ccc2c(c1)C(=O)N([C@H](Cc1ccc(F)cc1)C(=O)O)C2=O	15	.	?	5	19%	-5%
CCOC(=O)c1c(CSc2ccccc2)n(C)c2ccc(O)c(CN3CCN(C)CC3)c12	8	?	?	0	?	18µM*
COc1ccc(C(C)=O)cc1COC(=O)c1ccc(S(=O)(=O)N(C)C)cc1	17	.	-27%	9	?	2.5µM*
Cc1ncsc1C(=O)NCc1ccc(N2CCCC2=O)cc1	-12	-4%	.	-2	4.7µM*	3%[11.4 µM]
CCc1cc[n+](/C(C(=S)Nc2cccc(C)c2)=C(/[O-])c2ccc(C)c([N+](=O)[O-])c2)cc1	5	3%	?	-1	0.15µM*	-1%
CC[C@@]1(O)C(=O)OCc2c1cc1n(c2=O)Cc2cc3c(NC(=O)CN)cccc3nc2-1	7	0%	?	3	7.4µM*	?
COc1cc(OC)cc(C(=O)Nc2ccc(S(=O)(=O)Nc3nc(C)cc(C)n3)cc2)c1	-9	3%	6%	2	?	.
Cc1ccc(-n2c(SCC(=O)N3CCCCC3)nc(O)c(Cc3ccccc3)c2=O)cc1	22	9%	7%	16	1%	8%
CCN(CCO)C[C@H]1CCC[C@H]2CCCC[C@@H]21	.	-1%	.	.	.	.
CCOc1ccccc1N1CCN(Cc2cnc(-c3ccccc3)[nH]2)CC1	-1	-5%	13µM*	-1	9.3µM*	0%
Cc1nc(C(=O)NCc2ccccc2)sc1C1(C)CC(c2ccccc2)=NO1 (stereo unspecified)	-2	13%	?	5	?	9%
Cc1ccccc1NS(=O)(=O)c1cc(C(=O)NCCC2=CCCCC2)ccc1C	-18	23%	?	2	?	-1%
Cc1ccc(OCCN2C(=O)S/C(=C\c3ccc(C)o3)C2=O)cc1	-12	-1%	3%	1	?	-27%
COC(=O)c1ccc(NC(=O)CSc2cn(CC(=O)N3CCCCCC3)c3ccccc23)cc1	.	.	.	.	.	8%
COc1ccc(-c2cc(C(F)F)n3ncc(C(=O)Nc4cc(C)on4)c3n2)cc1	15	1%	4.1µM*	28*	15%	-16%
Fc1cccc(/C=N/Nc2nccnc2Cl)c1	98*	-17%	155%	48*	245%	1%
O=C(NCc1ccc2c(c1)OCO2)c1ccncc1	-5	-3%	.	-2	-3%	0%[11.4 µM]
COc1cccc(OCc2cc(C(=O)N(C)Cc3nccn3C)no2)c1	136*	2%	18%	53*	15%	-2%
Cc1cc(/C=C(\C#N)C(=O)Nc2ccccc2)c(C)n1-c1ccc2c(c1)OCO2	44*	17%	12µM*	41*	?	5%
O=C(CC1SC(N2CCCCC2)=NC1=O)Nc1cccc(C(=O)NCc2ccc(F)cc2)c1 (stereo unspecified)	.	.	-15%	.	?	-2%
COc1ccccc1NC(=O)CSc1oc(-c2ccc(F)cc2)nc1S(=O)(=O)c1ccc(Br)cc1	.	.	.	.	.	5%
O=c1[nH]c(SCc2ccccc2)nc2c1CCCC2	.	.	.	.	.	0%
COCCNC(=S)N/N=C/c1ccc(OCc2ccc(C(=O)OC)cc2)c(OC)c1	4	-3%	22%	-1	36%	-2%
SMILES	Shiga inhibitor	NS1 function inh	Pf growth 48h	Cycloheximide cs	Pf growth 96h	Sm TGR inh
O=C(NCC(c1ccco1)N1CCOCC1)c1ccc(F)c(F)c1 (stereo unspecified)	.	.	52%	.	0%	?
Cc1ccccc1CNC(=O)Nc1ccc2c(c1)N(C)C(=O)c1ccccc1S2	.	.	.	.	.	-4%
O=C(CSc1ccc(-c2ccc(F)cc2)nn1)NCc1ccco1	14	9%	-23%	-4	?	-2%
O=C(CC(=O)Nc1ccc(Cl)cc1Cl)Nc1ccc(Cl)cc1Cl	4	1%	6%	-3	15%	1%
COc1ccccc1C(=O)c1cc2ccc(O)cc2oc1=O	-11	-4%	-4%	20	-14%	2%
COc1ccc(CCNC2CC(=O)N(C3CCCCC3)C2=O)cc1OC (stereo unspecified)	14	0%	24%	6	11%	-25%
CC1(C)CC(NC(=O)C2CCC(=O)N(C3CC3)C2)CC(C)(C)C1 (stereo unspecified)	-2	16%	8%	-1	8.3µM*	1%
